ChEMBL document CHEMBL4513216, “Probing the Open Global Health Chemical Diversity Library for Multistage-Active Starting Points for Next-Generation Antimalarials” (ACS Infect Dis, 2020)
Among all 69,000 compounds or so, about 8,600 (12%) showed an effect of 50% or more. The list comes from a sample in which strong results are over-represented; it also holds similar structures and randomly drawn compounds.

These molecules were tested on Plasmodium berghei (assay: Screen against P. berghei liver stage (PbLuc), transformed with Luciferase, at 10uM). Details: tested at 10 uM.
Format: functional, HepG2
`O=C([C@@H]1CCO[C@@H]2CCN(Cc3ccc(F)cc3)C[C@H]21)N1CCCCO1` showed an INHIBITION of 30.3%.
In the case of `c1cnc(NC2COC3(CCN(Cc4cccs4)CC3)C2)nc1` (stereo unspecified), the INHIBITION is reported as -23.8%.
For `O=S(=O)(NCC1COCCO1)c1ccc(C2CCCCC2)cc1` (stereo unspecified), the INHIBITION was 74.5%.
`Nc1nc(CCC(=O)N2C[C@H](c3ccccc3)[C@@H](N)C2)cs1` gave an INHIBITION of 51%.
`Cc1cn[nH]c1C1CCCCN1C(=O)CCc1ccc(F)cc1` (stereo unspecified) showed an INHIBITION of 2.6%.
In the case of `CN1CCN(C(=O)Cn2nc(C(F)(F)F)c(Br)c2C2CC2)CC1`, the INHIBITION is reported as 16.5%.
For `O=C(N[C@H]1CCCC[C@@H]1O)c1ccc(-c2nc3ccccc3[nH]2)cc1`, the INHIBITION was 14.5%.
With `CNc1nc(C(=O)NCC2CCOc3ccccc3C2)cs1` (stereo unspecified) the INHIBITION was 53.3%.
`O=C1COC2(CCN(Cc3nccs3)CC2)CN1c1ccccc1` was tested, and the INHIBITION was 35.6%.
Molecule `CCn1cc(NC(=O)CN2CCC(Oc3ccccc3C)CC2)c(C)n1` has an INHIBITION of -0.275%.
`O=C(O)c1coc(COc2cccc3cnccc23)n1` was tested, and the INHIBITION was -2.46%.
`Cc1nc(N2CCCC2)nc2c1CN(C(C)C)CC2` gave an INHIBITION of -10.4%.
Molecule `COc1ccc(S(=O)(=O)C(F)(F)F)cc1NC(=O)CSC` has an INHIBITION of 63.7%.
Work on `Cc1nonc1CNC(=O)C(C)Oc1cccc(F)c1` (stereo unspecified) yielded an INHIBITION of -35.5%.
`Fc1cc(CN2CCOC3(CCOCC3)C2)ccc1OC(F)F` showed an INHIBITION of 86.7%.
With `CCN1c2ccc(-c3cncn3CCCn3ccnc3C)cc2CC1C` (stereo unspecified) the INHIBITION was 36%.
With `CCc1nnc2n1CCN(C(=O)c1ccnc(N(C)C)c1)C2` the INHIBITION was 19.2%.
In the case of `CCN(CC)C1COc2c(cc(Br)c(C)c2C)C1=O` (stereo unspecified), the INHIBITION is reported as 47.1%.
`N#CCC(=O)NCc1nnc2n1CCN(Cc1cccs1)C2` was tested, and the INHIBITION was 0.164%.
For `Clc1ccc(C2(CNC3=NCCN3)CCCCC2)cc1`, the INHIBITION was 74%.
`CCS(=O)(=O)NC[C@]12COC[C@H]1CN(Cc1cccc(OC)c1)C2` showed an INHIBITION of 39.2%.
With `Cc1cccc(C2(C(=O)NC(C)Cn3ccnc3)CC2)c1` (stereo unspecified) the INHIBITION was 35.9%.
`Cc1nc(CN2C[C@@H]3COC[C@]3(COCC(=O)N(C)C)C2)cs1` was tested, and the INHIBITION was 43.1%.
Work on `COc1cccc2ccn(CCC(=O)N3CCCC(C(=O)O)C3)c12` (stereo unspecified) yielded an INHIBITION of -19.7%.
Molecule `CC(C)(C)C(=O)NCC(=O)NCC1CCCS1` (stereo unspecified) has an INHIBITION of 91.1%.
In the case of `Fc1cnc(N2CCOCC3(CCCN(c4nncs4)C3)C2)nc1` (stereo unspecified), the INHIBITION is reported as 41.5%.
`Cn1cnnc1C1CCCN(C(=O)NCc2ccccn2)C1` (stereo unspecified) showed an INHIBITION of 1.75%.
`CCN1CCc2[nH]cnc2C12CCN(C(=O)CCc1cccs1)CC2` showed an INHIBITION of 26%.
In the case of `CCn1nc(C)c(NC(=O)CN(C)C(C)c2nccs2)c1C` (stereo unspecified), the INHIBITION is reported as -23.4%.
With `Cc1cc(CN2C[C@@H]3COC[C@@H](C(=O)N4CCCCO4)[C@@H]3C2)oc1C` the INHIBITION was 33.4%.
For `CC(C)Cc1cc(CN2C[C@@H]3CC[C@H]2CN(Cc2cscn2)C3)n[nH]1`, the INHIBITION was 39.9%.
Molecule `COC(=O)c1sc2cccc(F)c2c1CNC(=O)C1CC1` has an INHIBITION of 34.6%.
`CCSc1ncc(CN2CC[C@@](O)(COC)C(C)(C)C2)cn1` was tested, and the INHIBITION was 43.5%.
For `CC(C)Oc1ccccc1C1CC(=O)Nc2c1cnn2C` (stereo unspecified), the INHIBITION was -31.6%.
Work on `c1ccc2c(N3CCCCC3Cn3cncn3)ncnc2c1` (stereo unspecified) yielded an INHIBITION of -11.1%.
Work on `CC(=O)NCC(=O)N1CCOCC(Cc2ccc3c(ccn3C)c2)C1` (stereo unspecified) yielded an INHIBITION of -2.995%.
In the case of `COCc1nn(CC2CC2)c2c1CN(Cc1cncn1C)CC2`, the INHIBITION is reported as -88.6%.
In the case of `Cc1nccn1-c1ccc(NS(=O)(=O)c2cnn(C(C)C)c2)cn1`, the INHIBITION is reported as -2.97%.
Work on `Cc1noc([C@@]23CCO[C@@H]2CCN(C(=O)c2sccc2C)C3)n1` yielded an INHIBITION of -4.56%.
In the case of `CC(C)CN1C(=O)CC[C@H]2CN(C(=O)Cn3ccccc3=O)CC[C@H]21`, the INHIBITION is reported as 45.8%.
Molecule `CC(C)Cc1cc(C(=O)N2CCC(Cc3cnn(C)c3)C2)cc(O)n1` (stereo unspecified) has an INHIBITION of 26.6%.
`CN(Cc1ncc[nH]1)C(=O)C(C)(C)NC(=O)c1cccs1` showed an INHIBITION of 9.79%.
`CC(=O)Nc1cc(C2CC2)nn1-c1nc(C)c(C)c(=O)[nH]1` was tested, and the INHIBITION was 72.4%.
`O=C1NCCCCC1NC(=O)N1CCCc2cc(F)ccc21` (stereo unspecified) was tested, and the INHIBITION was 58.9%.
`COCc1cncc2c1CCN(Cc1cccnc1)C2` gave an INHIBITION of 24.8%.
`O=C1CCC2(CCN(Cc3ncccn3)CC2)CN1CCCO` was tested, and the INHIBITION was -33.5%.
`COCC(=O)N1CCN(C)C(=O)C(Cc2ccccc2-c2cccs2)C1` (stereo unspecified) was tested, and the INHIBITION was -20.6%.
In the case of `CCOCCN1CCN(CC(=O)N2CCCC2)CC1CC` (stereo unspecified), the INHIBITION is reported as 31.9%.
For `c1cc(-c2nc3c(c(NCCc4c[nH]cn4)n2)CCNCC3)ccn1`, the INHIBITION was 5.41%.
With `CN1CC2(CCN(C(=O)c3ccc(=O)n(C)c3)CC2)CC1=O` the INHIBITION was 50.5%.
Work on `CCN(Cc1cnc(C)cn1)C1CCN(c2ccccc2)C1=O` (stereo unspecified) yielded an INHIBITION of 15.2%.
`CC(C)C(C)NC(=O)c1ncn2c1CN(C)S(=O)(=O)c1ccccc1-2` (stereo unspecified) gave an INHIBITION of 8.03%.
`CNC(=O)[C@@]12CCO[C@@H]1CCN(S(=O)(=O)c1cccnc1)C2` was tested, and the INHIBITION was 23.9%.
`N[C@@H]1c2ccccc2C2(CCN(c3ncccc3C(F)(F)F)CC2)[C@H]1O` showed an INHIBITION of 86.6%.
For `CN(CC(=O)N1CCCC1)Cc1nc2c(cnn2C)c(=O)[nH]1`, the INHIBITION was 64%.
In the case of `N#Cc1ccccc1CN1CCc2sccc2C1`, the INHIBITION is reported as 60.4%.
`Cc1ccc(-c2ccnc(NCC(O)c3ccc(O)cc3)n2)c(C)n1` (stereo unspecified) showed an INHIBITION of 37.8%.
`Cn1cc([C@@H]2CN(S(=O)(=O)c3cccs3)C[C@H]2N)c2ccncc21` gave an INHIBITION of 41.9%.
With `CN(C)CC(C)(C)Cn1cnc(-c2ccccc2)c1-c1cccc(O)c1` the INHIBITION was -39.3%.
For `CC(C)N(C)C(=O)C1CCN(Cc2cnc3ccccn23)CC1`, the INHIBITION was 63.3%.
Work on `O=C1c2cccnc2OC(CN2CCOCC2)CN1Cc1cccs1` (stereo unspecified) yielded an INHIBITION of 15.4%.
`c1cncc(-c2ccc3c(c2)C2(CCNCC2)CC3)c1` showed an INHIBITION of 27.5%.
In the case of `Cn1cnnc1C1CCCN(C(=O)c2cc(C3CC3)on2)C1` (stereo unspecified), the INHIBITION is reported as 5.15%.
In the case of `Cc1ccc(C(=O)N2C[C@H]3CCC[C@@]3(COCc3ccncc3)C2)cn1`, the INHIBITION is reported as 43.9%.
In the case of `COc1ccc(C(=O)Nc2cc(CC(C)C)nn2C)cc1`, the INHIBITION is reported as 22.3%.
For `NCC1(c2cccc(C(F)(F)F)c2)CCOCC1`, the INHIBITION was 8.47%.
